Experimental findings from PubChem BioAssay (NCI) are described below.

Compounds without any hit were thinned out: in the full panel of roughly 83,000, 20% have a hit.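 Single-concentration screen, 48 h exposure, 96-well plates. Endpoint: percent growth. Below 10 = active.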 A number with no mark means an inactive call. Activity calls are given as the source filed them.

Some test systems named below: SR leukemia; RPMI-8226 leukemia; OVCAR-8 ovarian; OVCAR-5 ovarian; OVCAR-4 ovarian; SK-OV-3 ovarian; IGROV1 ovarian; OVCAR-3 ovarian; HS 578T breast; NCI/ADR-RES ovarian; T-47D breast; BT-549 breast; MDA-MB-435 melanoma; SW-620 colon; MCF7 breast; HCT-116 colon; HCC-2998 colon; KM12 colon; MDA-MB-468 breast.
What all share (experiment): NCI-60 one-dose screen, 48 h (100 = growth as untreated, 0 = no growth, -100 = all killed)
Holding throughout (conditions): 10 µM

In the case of `Cc1ccc(-c2cc(C(=O)N=Nc3c(O)[nH]c4ccc(Br)cc34)c3ccccc3n2)cc1`, the growth with SR leukemia is 10.4%; with RPMI-8226 leukemia, 60.8%; in the assay with OVCAR-8 ovarian, 56.5%; in the assay on OVCAR-5 ovarian, 99.7%; in the assay with OVCAR-4 ovarian it was 71.9%; in the assay on SK-OV-3 ovarian, 107%. Also, the growth is 52.9% in the assay with IGROV1 ovarian; 79.2% in the assay on OVCAR-3 ovarian; 67.5% in the assay with HS 578T breast; 55% in the assay with NCI/ADR-RES ovarian; 75.2% in the assay on T-47D breast; 86.3% with BT-549 breast. Moreover, the growth was 45.1% with MDA-MB-435 melanoma; 34.1% in the assay on SW-620 colon; 28.5% with MCF7 breast; 27.4% with HCT-116 colon; 45.5% in the assay on HCC-2998 colon; 49.1% with KM12 colon. Further, in the assay with MDA-MB-468 breast, the growth is 31.2%.
As for `Clc1cccc(N/N=C/c2c[nH]c3ccccc23)n1`, the growth was 13.7% with SR leukemia; 4.05% (active) in the assay on RPMI-8226 leukemia; 41% in the assay on OVCAR-8 ovarian; 52.2% in the assay with OVCAR-5 ovarian; 41.3% in the assay on OVCAR-4 ovarian; 63.7% with SK-OV-3 ovarian. Also, the growth with IGROV1 ovarian was -4.86% (active); in the assay with OVCAR-3 ovarian, -12.6% (active); in the assay on HS 578T breast, 28.5%; with NCI/ADR-RES ovarian, -4.45% (active); with T-47D breast, 27.4%; with BT-549 breast, 3.11% (active). Besides, the growth is 19.8% in the assay with MDA-MB-435 melanoma; 52.1% with SW-620 colon; 11.2% with MCF7 breast; 23.4% in the assay on HCT-116 colon; 30.2% with HCC-2998 colon; 9.99% (active) in the assay with KM12 colon. Also, the growth in the assay on MDA-MB-468 breast was -10.1% (active).
As for `O=C(CSc1nnc(-c2ccc3nc(-c4ccccc4)[nH]c3c2)o1)Nc1ccc(Br)cc1`, the growth was 32.1% in the assay with SR leukemia; 41% with RPMI-8226 leukemia; 24.8% in the assay on OVCAR-8 ovarian; 86.1% with OVCAR-5 ovarian; 81.3% in the assay with OVCAR-4 ovarian; 80% in the assay on SK-OV-3 ovarian. The growth with IGROV1 ovarian was 80.4%; in the assay with OVCAR-3 ovarian, 73.9%; in the assay on HS 578T breast, 79.6%; with NCI/ADR-RES ovarian, 78.1%; in the assay with T-47D breast, 62.8%; with BT-549 breast it was 95.9%. In addition, the growth with MDA-MB-435 melanoma was 63.4%; with SW-620 colon, 2.94% (active); in the assay with MCF7 breast it was 28.4%; in the assay on HCT-116 colon it was 19.1%; in the assay on HCC-2998 colon it was 90.2%; in the assay with KM12 colon it was 53.9%. Moreover, the growth with MDA-MB-468 breast is 83.2%.
On to `CN1CCN(c2ccc(C(=O)/C=C/c3cc(C(F)(F)F)ccc3Cl)cc2)CC1`, for which the growth was 1.37% (active) in the assay with SR leukemia; 3.72% (active) in the assay with RPMI-8226 leukemia; -51.5% (active) in the assay on OVCAR-8 ovarian; -91% (active) in the assay with OVCAR-5 ovarian; -36.5% (active) in the assay on OVCAR-4 ovarian; 6.75% (active) with SK-OV-3 ovarian. Besides, the growth in the assay on IGROV1 ovarian is -82.7% (active); in the assay with OVCAR-3 ovarian, -37.7% (active); in the assay with HS 578T breast, 3.68% (active); in the assay with NCI/ADR-RES ovarian, -56.9% (active); with T-47D breast, -37.4% (active); with BT-549 breast, -72.6% (active). The growth was -56.5% (active) with MDA-MB-435 melanoma; -70.7% (active) with SW-620 colon; -85.3% (active) in the assay with MCF7 breast; -61.7% (active) in the assay on HCT-116 colon; -98.1% (active) in the assay on HCC-2998 colon; -36.5% (active) with KM12 colon. In addition, the growth in the assay with MDA-MB-468 breast was -97.6% (active).
With `O=C(Cc1ccc2c(c1)CN(C1CCC(=O)NC1=O)C2=O)NCc1cccc2ccccc12` (stereo not drawn), the growth with SR leukemia was 13.6%; in the assay on RPMI-8226 leukemia, 18%; in the assay on OVCAR-8 ovarian it was -3.71% (active); in the assay on OVCAR-5 ovarian it was -11% (active); in the assay with OVCAR-4 ovarian, -2.52% (active); in the assay on SK-OV-3 ovarian it was -7.7% (active). Further, the growth in the assay with IGROV1 ovarian is -13.5% (active); in the assay on OVCAR-3 ovarian, -22.3% (active); in the assay with HS 578T breast it was -11.3% (active); with NCI/ADR-RES ovarian, -18.5% (active); with T-47D breast, -4.86% (active); with BT-549 breast, -52.8% (active). The growth was -15.1% (active) with MDA-MB-435 melanoma; 5.07% (active) in the assay on SW-620 colon; 1.22% (active) in the assay on MCF7 breast; 9.59% (active) in the assay with HCT-116 colon; -7.26% (active) with KM12 colon; -69.2% (active) in the assay on MDA-MB-468 breast.
With `NS(=O)(=O)c1ccc(NC(=O)CSc2ccc(-c3ccccc3)nn2)c(Br)c1`, the growth with SR leukemia is 85.9%; in the assay on RPMI-8226 leukemia, 83%; with OVCAR-8 ovarian it was 38.3%; in the assay with OVCAR-5 ovarian it was 90.4%; with OVCAR-4 ovarian it was 53.8%; in the assay with SK-OV-3 ovarian, 98.7%. Moreover, the growth with IGROV1 ovarian was 93.8%; in the assay with OVCAR-3 ovarian it was 24.9%; in the assay with HS 578T breast it was 41.1%; in the assay with NCI/ADR-RES ovarian, 81.6%; with T-47D breast, 37.4%; in the assay with BT-549 breast it was 46.3%. In addition, the growth in the assay on MDA-MB-435 melanoma is 94.4%; with SW-620 colon, 99.5%; in the assay with MCF7 breast, 79%; in the assay on HCT-116 colon, 48.7%; with HCC-2998 colon it was 77.9%; in the assay on MDA-MB-468 breast, 98%.
With `Cc1cc(=O)oc2cc(OCCCCOc3ccc(/C=C/C(=O)Nc4ccccc4[N+](=O)[O-])cc3)ccc12`, the growth in the assay on SR leukemia was 88%; in the assay with RPMI-8226 leukemia it was 108%; in the assay with OVCAR-8 ovarian, 111%; with OVCAR-5 ovarian it was 108%; with OVCAR-4 ovarian, 109%; in the assay with SK-OV-3 ovarian, 119%. Besides, the growth with IGROV1 ovarian was 106%; in the assay with OVCAR-3 ovarian, 128%; in the assay with HS 578T breast, 111%; with NCI/ADR-RES ovarian, 115%; in the assay on T-47D breast it was 100%; in the assay with BT-549 breast it was 117%. Besides, the growth in the assay on MDA-MB-435 melanoma was 112%; with SW-620 colon it was 114%; in the assay on MCF7 breast it was 97%; with HCT-116 colon, 115%; with HCC-2998 colon it was 120%; with MDA-MB-468 breast it was 169%.
For the compound `O=C(CSc1nnc(-c2c[nH]c3ccccc23)n1-c1ccccc1)Nc1ccc(C(=O)/C=C/c2ccccc2Cl)cc1`, the growth with SR leukemia was 71.6%; in the assay on RPMI-8226 leukemia it was 40.3%; in the assay on OVCAR-8 ovarian, 61.7%; in the assay with OVCAR-5 ovarian, 101%; with OVCAR-4 ovarian, 79.1%; in the assay on SK-OV-3 ovarian, 95.2%. Further, the growth in the assay on IGROV1 ovarian was 95.1%; in the assay on OVCAR-3 ovarian, 80.6%; in the assay on HS 578T breast, 86.4%; with NCI/ADR-RES ovarian, 92.4%; with T-47D breast, 43.1%; with BT-549 breast it was 84.4%. Further, the growth in the assay with MDA-MB-435 melanoma was 65.8%; with SW-620 colon, 87.6%; in the assay with MCF7 breast, 40.4%; in the assay with HCC-2998 colon it was 94.6%; with KM12 colon, 74.7%; in the assay on MDA-MB-468 breast, 72.1%.
